Structures are written as SMILES. Where “and” joins values, the source holds several entries; their conditions need not be identical. Identical values can stand only once. Records with an inconclusive call do not appear. A number with no mark means an inactive call. Calls of active or inactive are those of the source. Calls follow the shape of the dose curve; as a rule, active = well fitted curve in the direction sought with a large enough effect; inconclusive = small, poorly fitted or top-dose-only effect, or another doubt; inactive = no such curve, though single readings can be large; an effect the other way counts as inactive or inconclusive.

From PubChem BioAssay (NCATS) come the findings set out here.

For one assay, the system named is CRL-7250. Description: Cytotoxic Profiling of Annotated Libraries Using Quantitative High-Throughput Screening (AID 1296008). Also: nearly all actives have a fitted effect of over 60% in size. Also: potency is read from the fitted curve at half-maximal effect. The note with it: Five cell lines viability, CellTiter-Glo ATP luminescence, 48-72 h; max response: stronger effect = lower value. Put shortly:
(§1)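 Compounds were pin-transferred onto cells and incubated 48 or 72 hr at 37 degree Celsius, 95% humidity. CellTiter-Glo was added, plates sat 10 min at room temperature, then ATP-coupled luminescence was imaged as the viability read-out.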

In a further assay the test system is HEK293. The assay is described as above. Particulars: Five cell lines viability, CellTiter-Glo ATP luminescence, 48-72 h; max response: stronger effect = lower value. Put shortly:
as §1
In general terms: In ATP-based viability assays light output follows the ATP content of the culture.

Assay [1] has as its system HaCat. The description is as above. The note with it: Five cell lines viability, CellTiter-Glo ATP luminescence, 48-72 h; max response: stronger effect = lower value. The method in brief:
as §1

Assay [2] relates to NIH3T3. The description is as above. Particulars: Five cell lines viability, CellTiter-Glo ATP luminescence, 48-72 h; max response: stronger effect = lower value. Put shortly: as §1
Assay [3] concerns HACAT. In words: qHTS assay to identify novel small-molecules to repurpose for Merkel cell carcinoma treatment (AID 1296009). Also: nearly all actives have a fitted effect of over 60% in size. Also: potency is read from the fitted curve at half-maximal effect. Particulars: MCC and control cell lines, CellTiter-Glo viability, 72 h; at 44.8 µM (top of the series) unless noted. Put shortly:
(§2)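 Luminescence from CellTiter-Glo, read 10 min after addition at room temperature, reported viability following a 72 hr, 37 degree celsius treatment with NPC or MIPE compounds in titration; values normalized to plate controls.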
For orientation: Quantitative high-throughput screening tests each substance at several concentrations.

The next assay has as its system MCC-26. Described as above. Particulars: MCC and control cell lines, CellTiter-Glo viability, 72 h; series mostly up to 46 µM. The method in brief: as §2
The subject of a further assay is MKL-2. Described as above. The note with it: MCC and control cell lines, CellTiter-Glo viability, 72 h; series mostly up to 46 µM. Put shortly:
as §2

The subject of a further assay is WaGa. Described as above. Particulars: MCC and control cell lines, CellTiter-Glo viability, 72 h; series mostly up to 46 µM. The method in brief: as §2
A further assay concerns KB-3-1. In words: Cytotoxic Profiling of Annotated Libraries Using Quantitative High-Throughput Screening (AID 1296008). Also: nearly all actives have a fitted effect of over 60% in size. Also: potency is read from the fitted curve at half-maximal effect. The note with it: Five cell lines viability, CellTiter-Glo ATP luminescence, 48-72 h; max response: stronger effect = lower value. Put shortly:
as §1

The next assay deals with MCC-13. Description: qHTS assay to identify novel small-molecules to repurpose for Merkel cell carcinoma treatment (AID 1296009). Also: nearly all actives have a fitted effect of over 60% in size. Also: potency is read from the fitted curve at half-maximal effect. The note with it: MCC and control cell lines, CellTiter-Glo viability, 72 h; series mostly up to 46 µM. Put shortly:
as §2

The next assay concerns MKL-1. Described as above. The note with it: MCC and control cell lines, CellTiter-Glo viability, 72 h; series mostly up to 46 µM. Put shortly: as §2
Assay [4] relates to NIH3T3. The description is as above. The note with it: MCC and control cell lines, CellTiter-Glo viability, 72 h; series mostly up to 44.8 µM. The method in brief:
as §2

Another assay concerns UISO. The assay is described as above. The note with it: MCC and control cell lines, CellTiter-Glo viability, 72 h; series mostly up to 46 µM. Put shortly:
as §2

A further assay deals with C33A. In words: Primary qHTS to identify gynecologic anti-cancer compounds using libraries of approved drugs and bioactive compounds (AID 1345084). Also: nearly all actives have a fitted effect of over 55% in size. The note with it: Gynecologic cancer cell panel viability, ATPlite luminescence, 48 h; series mostly up to 57.5 µM. The method in brief:
(§3)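 Cell viability after 48 h drug treatment, ATPlite luminescence readout; five doses.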

A further assay deals with CASKI. The description is as above. Particulars: Gynecologic cancer cell panel viability, ATPlite luminescence, 48 h; series mostly up to 57.5 µM. The method in brief: as §3
The test system of a further assay is Es-2. The assay is described as above. The note with it: Gynecologic cancer cell panel viability, ATPlite luminescence, 48 h; series mostly up to 57.5 µM. The method in brief: as §3
The next assay concerns HeLa. The description is as above. Particulars: Gynecologic cancer cell panel viability, ATPlite luminescence, 48 h; series mostly up to 57.5 µM. Put shortly: as §3
% is scaled to controls: 0 for no effect and ±100 for the full control effect.

With `CCC(C)SSc1ncc[nH]1` (centres undefined), the max response in the assay on CRL-7250 was -3.49%; with NIH3T3 [2], -14.8%. The Potency in the assay with HEK293 was 13.2 µM (active); in the assay with MKL-2, 16.6 µM (active); with WaGa it was 23.5 µM (active). For the same compound, the result in the assay with HaCat [1] and in the assay on HACAT [3] was inactive. Besides, the Potency entry in the assay with MCC-26 is “inactive”.
In the case of `CN[C@@H](C)[C@H]1[C@H](O)C[C@@]2(C)[C@@H]3CC[C@H]4C(C)(C)[C@@H](NC)CC[C@@]45C[C@@]35CC[C@]12C`, the max response in the assay with CRL-7250 was -4.48% and 3.02%; in the assay on HaCat [1], -3.67%; in the assay on KB-3-1, 4.02%. The outcome in the assay with HaCat [1], in the assay with KB-3-1 and in the assay with NIH3T3 [2] was inactive. Further, the outcome with HACAT [3] was “inactive [at 9.27 µM]”. Further, the Potency entry in the assay on MCC-13, with MCC-26, in the assay on MKL-1, in the assay on MKL-2, with NIH3T3 [4] and with UISO was “inactive” each time. Further, in the assay with WaGa, the Potency result was “inactive”. In addition, the activity change, negative = cytotoxicity was 14.9% [at 11.6 µM] in the assay with C33A, 1.7% [at 11.6 µM] in the assay on CASKI, -1.65% [at 11.6 µM] in the assay with Es-2 and 13.6% [at 11.6 µM] in the assay on HeLa.
On to `O=C1NC(=O)C(=Cc2ccc(-c3ccc(F)cc3O)o2)S1`, for which the max response in the assay with CRL-7250 was -7.89%; in the assay on HEK293, -12.7%; in the assay with HaCat [1], -35.3%; with NIH3T3 [2] it was -4.39%. Also, the Potency result in the assay with MCC-13, with MCC-26, in the assay on MKL-1 and in the assay on UISO was “inactive” each time.
As for `CCNC(=O)Nc1ccc(Oc2ncnc(N)c2C=NOC)cc1Cl`, the result in the assay on CRL-7250, in the assay on HaCat [1] and in the assay with HACAT [3] was inactive. Further, the max response with HEK293 was -3.24%; in the assay on NIH3T3 [2] it was 4.69%. The Potency entry in the assay on MCC-13, in the assay with MCC-26, in the assay with MKL-1, in the assay with MKL-2, in the assay with UISO and in the assay on WaGa was “inactive” throughout.
In the case of `O=C(c1ccc(C=Cc2n[nH]c3ccccc23)cc1)N1CCNCC1`, the max response is -12.3% with CRL-7250 and -9.22% in the assay with HEK293. The Potency in the assay with KB-3-1 is 9.35 µM (active); in the assay with NIH3T3 [2], 2.35 µM (active). For the same compound, the Potency result in the assay with MCC-13 and in the assay with MKL-2 was “inactive” each time.
Regarding `Cc1nc2c([nH]1)CCN(C(=O)c1ccc(NC(=O)c3ccccc3-c3ccccc3)cc1)c1ccccc1-2`, the max response was 1.7% and 3.01% in the assay on CRL-7250; -0.498% in the assay on HaCat [1]; 0.364% and -8.3% in the assay with KB-3-1; 4.2% in the assay on NIH3T3 [2]. In addition, the call in the assay on HaCat [1], in the assay with NIH3T3 [2] and in the assay with HACAT [3] was inactive. Also, the Potency entry with MCC-13, with MCC-26, with MKL-1, in the assay on MKL-2, with NIH3T3 [4] and with UISO was “inactive” in each case. Moreover, the Potency entry with WaGa, with C33A, in the assay on CASKI, with Es-2 and in the assay with HeLa was “inactive” throughout.
